# Measurements from the supplement of paper PMC4466140.
# How the values were obtained:
# Experiment in all cases: SPOT peptide array binding signal intensity (averaged, normalized) (arbitrary units (background-subtracted, floor 0; scale differs between SH3 domains)); higher = stronger binding of the SH3 domain to the peptide
# SpBzz1-D2 = target: SpBzz1-D2
# In short: (§1)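 To measure binding, SH3 domains from four yeast species were fused to GST, expressed in E. coli BL21(DE3) and purified on glutathione Sepharose. Each domain was incubated at 10 μg/ml overnight at 4°C on cellulose membranes with synthetic 15-mer peptides whose cysteines were replaced by serines. Anti-GST antibody, an HRP anti-mouse secondary and luminol were used for detection, and images were quantified with Genespotter. Reported binding signal is normalized, background-subtracted spot intensity averaged over replicates, in arbitrary units that differ between domains.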
# SpCyk3 = target: SpCyk3
# In short: as §1
# SpHof1 = target: SpHof1
# In short: as §1
# SpHof1-2 = target: SpHof1-2
# In short: as §1
# SpHof1-3 = target: SpHof1-3
# In short: as §1
# SpHse1 = target: SpHse1
# In short: as §1
# SpLsb1 = target: SpLsb1
# In short: as §1
# SpLsb4 = target: SpLsb4
# In short: as §1
# SpMyo1 = target: SpMyo1
# In short: as §1
# SpNbp2 = target: SpNbp2
# In short: as §1
# SpPex13 = target: SpPex13
# In short: as §1
# SpRvs167 = target: SpRvs167
# In short: as §1
# SpSla1-D1-D2 = target: SpSla1-D1-D2
# In short: as §1
# SpSla1-D3 = target: SpSla1-D3
# In short: as §1
# AgAbp1 = target: AgAbp1
# In short: as §1
# AgBbc1 = target: AgBbc1
# In short: as §1
# AgBem1-D1 = target: AgBem1-D1
# In short: as §1
# AgBzz1-D1 = target: AgBzz1-D1
# In short: as §1
# AgBzz1-D2 = target: AgBzz1-D2
# In short: as §1
# AgCyk3 = target: AgCyk3
# In short: as §1
# AgFus1 = target: AgFus1
# In short: as §1
# AgHof1 = target: AgHof1
# In short: as §1
# AgHse1 = target: AgHse1
# In short: as §1
# AgLsb1 = target: AgLsb1
# In short: as §1
# AgLsb4 = target: AgLsb4
# In short: as §1
# AgMyo5 = target: AgMyo5
# In short: as §1
# AgNbp2 = target: AgNbp2
# In short: as §1
# AgRvs167 = target: AgRvs167
# In short: as §1
# AgSho1 = target: AgSho1
# In short: as §1
# AgSla1-D1-D2 = target: AgSla1-D1-D2
# In short: as §1
# AgSla1-D3 = target: AgSla1-D3
# In short: as §1
# CaAbp1-D1 = target: CaAbp1-D1
# In short: as §1
# CaAbp1-D2 = target: CaAbp1-D2
# In short: as §1
# CaBbc1 = target: CaBbc1
# In short: as §1
# CaBem1-D1 = target: CaBem1-D1
# In short: as §1
# CaBzz1-D1 = target: CaBzz1-D1
# In short: as §1
# CaBzz1-D2 = target: CaBzz1-D2
# In short: as §1
# CaCyk3 = target: CaCyk3
# In short: as §1
# CaFus1 = target: CaFus1
# In short: as §1
# CaHof1 = target: CaHof1
# In short: as §1
# CaHse1 = target: CaHse1
# In short: as §1
# CaLsb1 = target: CaLsb1
# In short: as §1
# CaLsb4 = target: CaLsb4
# In short: as §1
# CaMyo5 = target: CaMyo5
# In short: as §1
# CaNbp2 = target: CaNbp2
# In short: as §1
# CaRvs167 = target: CaRvs167
# In short: as §1
# CaRvs167-3 = target: CaRvs167-3
# In short: as §1
# CaSho1 = target: CaSho1
# In short: as §1
# CaSla1-D1-D2 = target: CaSla1-D1-D2
# In short: as §1
# CaSla1-D3 = target: CaSla1-D3
# In short: as §1
# ScAbp1 = target: ScAbp1
# In short: as §1
# ScBbc1 = target: ScBbc1
# In short: as §1
# ScBem1-D1 = target: ScBem1-D1
# In short: as §1
# ScBzz1-D1 = target: ScBzz1-D1
# In short: as §1
# ScBzz1-D2 = target: ScBzz1-D2
# In short: as §1
# ScCyk3 = target: ScCyk3
# In short: as §1
# ScFus1 = target: ScFus1
# In short: as §1
# ScHof1 = target: ScHof1
# In short: as §1
# ScHse1 = target: ScHse1
# In short: as §1
# ScLsb1 = target: ScLsb1
# In short: as §1
# ScLsb2 = target: ScLsb2
# In short: as §1
# ScLsb3 = target: ScLsb3
# In short: as §1
# ScLsb4 = target: ScLsb4
# In short: as §1
# ScMyo3 = target: ScMyo3
# In short: as §1
# ScMyo5 = target: ScMyo5
# In short: as §1
# ScNbp2 = target: ScNbp2
# In short: as §1
# ScPex13 = target: ScPex13
# In short: as §1
# ScRvs167 = target: ScRvs167
# In short: as §1
# ScSho1 = target: ScSho1
# In short: as §1
# ScSla1-D1-D2 = target: ScSla1-D1-D2
# In short: as §1
# ScSla1-D3 = target: ScSla1-D3
# In short: as §1
# SpAbp1-D1 = target: SpAbp1-D1
# In short: as §1
# SpBbc1 = target: SpBbc1
# In short: as §1
# SpBzz1-D1 = target: SpBzz1-D1
# In short: as §1
binder,measurement,setting,value
RKNRAPPQRPRFNRE,SPOT peptide array binding signal intensity,SpBzz1-D2,23
same,SPOT peptide array binding signal intensity,SpCyk3,9.5
same,SPOT peptide array binding signal intensity,SpHof1,200
same,SPOT peptide array binding signal intensity,SpHof1-2,13.5
same,SPOT peptide array binding signal intensity,SpHof1-3,286
same,SPOT peptide array binding signal intensity,SpHse1,253
same,SPOT peptide array binding signal intensity,SpLsb1,190
same,SPOT peptide array binding signal intensity,SpLsb4,707
same,SPOT peptide array binding signal intensity,SpMyo1,14
same,SPOT peptide array binding signal intensity,SpNbp2,307
same,SPOT peptide array binding signal intensity,SpPex13,32
same,SPOT peptide array binding signal intensity,SpRvs167,67.8
same,SPOT peptide array binding signal intensity,SpSla1-D1-D2,48
same,SPOT peptide array binding signal intensity,SpSla1-D3,7
VYTRTAFQIPGDDKI,SPOT peptide array binding signal intensity,AgAbp1,≤ 0
same,SPOT peptide array binding signal intensity,AgBbc1,≤ 0
same,SPOT peptide array binding signal intensity,AgBem1-D1,≤ 0
same,SPOT peptide array binding signal intensity,AgBzz1-D1,29
same,SPOT peptide array binding signal intensity,AgBzz1-D2,20
same,SPOT peptide array binding signal intensity,AgCyk3,0.5
same,SPOT peptide array binding signal intensity,AgFus1,≤ 0
same,SPOT peptide array binding signal intensity,AgHof1,10
same,SPOT peptide array binding signal intensity,AgHse1,≤ 0
same,SPOT peptide array binding signal intensity,AgLsb1,474
same,SPOT peptide array binding signal intensity,AgLsb4,≤ 0
same,SPOT peptide array binding signal intensity,AgMyo5,≤ 0
same,SPOT peptide array binding signal intensity,AgNbp2,≤ 0
same,SPOT peptide array binding signal intensity,AgRvs167,0.333
same,SPOT peptide array binding signal intensity,AgSho1,≤ 0
same,SPOT peptide array binding signal intensity,AgSla1-D1-D2,≤ 0
same,SPOT peptide array binding signal intensity,AgSla1-D3,≤ 0
same,SPOT peptide array binding signal intensity,CaAbp1-D1,≤ 0
same,SPOT peptide array binding signal intensity,CaAbp1-D2,≤ 0
same,SPOT peptide array binding signal intensity,CaBbc1,3
same,SPOT peptide array binding signal intensity,CaBem1-D1,≤ 0
same,SPOT peptide array binding signal intensity,CaBzz1-D1,83.5
same,SPOT peptide array binding signal intensity,CaBzz1-D2,26
same,SPOT peptide array binding signal intensity,CaCyk3,≤ 0
same,SPOT peptide array binding signal intensity,CaFus1,≤ 0
same,SPOT peptide array binding signal intensity,CaHof1,≤ 0
same,SPOT peptide array binding signal intensity,CaHse1,≤ 0
same,SPOT peptide array binding signal intensity,CaLsb1,184
same,SPOT peptide array binding signal intensity,CaLsb4,≤ 0
same,SPOT peptide array binding signal intensity,CaMyo5,≤ 0
same,SPOT peptide array binding signal intensity,CaNbp2,≤ 0
same,SPOT peptide array binding signal intensity,CaRvs167,0.833
same,SPOT peptide array binding signal intensity,CaRvs167-3,3.25
same,SPOT peptide array binding signal intensity,CaSho1,≤ 0
same,SPOT peptide array binding signal intensity,CaSla1-D1-D2,≤ 0
same,SPOT peptide array binding signal intensity,CaSla1-D3,0.5
same,SPOT peptide array binding signal intensity,ScAbp1,≤ 0
same,SPOT peptide array binding signal intensity,ScBbc1,≤ 0
same,SPOT peptide array binding signal intensity,ScBem1-D1,8
same,SPOT peptide array binding signal intensity,ScBzz1-D1,17.5
same,SPOT peptide array binding signal intensity,ScBzz1-D2,22.5
same,SPOT peptide array binding signal intensity,ScCyk3,≤ 0
same,SPOT peptide array binding signal intensity,ScFus1,≤ 0
same,SPOT peptide array binding signal intensity,ScHof1,≤ 0
same,SPOT peptide array binding signal intensity,ScHse1,≤ 0
same,SPOT peptide array binding signal intensity,ScLsb1,601
same,SPOT peptide array binding signal intensity,ScLsb2,895
same,SPOT peptide array binding signal intensity,ScLsb3,≤ 0
same,SPOT peptide array binding signal intensity,ScLsb4,≤ 0
same,SPOT peptide array binding signal intensity,ScMyo3,0.5
same,SPOT peptide array binding signal intensity,ScMyo5,≤ 0
same,SPOT peptide array binding signal intensity,ScNbp2,≤ 0
same,SPOT peptide array binding signal intensity,ScPex13,≤ 0
same,SPOT peptide array binding signal intensity,ScRvs167,1.83
same,SPOT peptide array binding signal intensity,ScSho1,≤ 0
same,SPOT peptide array binding signal intensity,ScSla1-D1-D2,≤ 0
same,SPOT peptide array binding signal intensity,ScSla1-D3,10.5
same,SPOT peptide array binding signal intensity,SpAbp1-D1,1
same,SPOT peptide array binding signal intensity,SpBbc1,≤ 0
same,SPOT peptide array binding signal intensity,SpBzz1-D1,75.5
same,SPOT peptide array binding signal intensity,SpBzz1-D2,≤ 0
same,SPOT peptide array binding signal intensity,SpCyk3,≤ 0
same,SPOT peptide array binding signal intensity,SpHof1,≤ 0
same,SPOT peptide array binding signal intensity,SpHof1-2,≤ 0
same,SPOT peptide array binding signal intensity,SpHof1-3,≤ 0
same,SPOT peptide array binding signal intensity,SpHse1,≤ 0
same,SPOT peptide array binding signal intensity,SpLsb1,68.5
same,SPOT peptide array binding signal intensity,SpLsb4,≤ 0
same,SPOT peptide array binding signal intensity,SpMyo1,3.5
same,SPOT peptide array binding signal intensity,SpNbp2,7
same,SPOT peptide array binding signal intensity,SpPex13,≤ 0
same,SPOT peptide array binding signal intensity,SpRvs167,0.333
same,SPOT peptide array binding signal intensity,SpSla1-D1-D2,2
same,SPOT peptide array binding signal intensity,SpSla1-D3,≤ 0
LFMKGTPEFPKSGFS,SPOT peptide array binding signal intensity,AgAbp1,≤ 0
same,SPOT peptide array binding signal intensity,AgBbc1,12.5
same,SPOT peptide array binding signal intensity,AgBem1-D1,224
same,SPOT peptide array binding signal intensity,AgBzz1-D1,8.5
same,SPOT peptide array binding signal intensity,AgBzz1-D2,7
same,SPOT peptide array binding signal intensity,AgCyk3,≤ 0
same,SPOT peptide array binding signal intensity,AgFus1,479
same,SPOT peptide array binding signal intensity,AgHof1,7
same,SPOT peptide array binding signal intensity,AgHse1,104
same,SPOT peptide array binding signal intensity,AgLsb1,≤ 0
same,SPOT peptide array binding signal intensity,AgLsb4,5
same,SPOT peptide array binding signal intensity,AgMyo5,5
same,SPOT peptide array binding signal intensity,AgNbp2,208
same,SPOT peptide array binding signal intensity,AgRvs167,0.667
same,SPOT peptide array binding signal intensity,AgSho1,248
same,SPOT peptide array binding signal intensity,AgSla1-D1-D2,4
same,SPOT peptide array binding signal intensity,AgSla1-D3,5
same,SPOT peptide array binding signal intensity,CaAbp1-D1,291
same,SPOT peptide array binding signal intensity,CaAbp1-D2,224
same,SPOT peptide array binding signal intensity,CaBbc1,40.5
same,SPOT peptide array binding signal intensity,CaBem1-D1,272
same,SPOT peptide array binding signal intensity,CaBzz1-D1,182
same,SPOT peptide array binding signal intensity,CaBzz1-D2,58.8
same,SPOT peptide array binding signal intensity,CaCyk3,7.5
same,SPOT peptide array binding signal intensity,CaFus1,914
same,SPOT peptide array binding signal intensity,CaHof1,≤ 0
same,SPOT peptide array binding signal intensity,CaHse1,113
same,SPOT peptide array binding signal intensity,CaLsb1,3.5
same,SPOT peptide array binding signal intensity,CaLsb4,196
same,SPOT peptide array binding signal intensity,CaMyo5,40.2
